# Measurements: ChEMBL document CHEMBL3988442, “University of Dundee, Small-Polar-MMV Screening Library” (2021)
# For part of these data: Potency and affinity values are given separately.
# Assays:
# Parameters in all cases: scale not given: direction of the effect not stated beside the values
# [1] = target: Protein translocase subunit SecA (Escherichia coli (strain K12)) (UniProt P10408); assay: Assay to Identify E. coli SecA ATPase Inhibitors; type: functional; settings: 30 µM
# [2] = target: T1, Ubiquitin-activating enzyme e1, putative (Leishmania donovani (strain BPK282A1)) (UniProt E9BSI1); assay: Leishmania donovani Ubiquitin Activating Enzyme (LdE1); type: functional; settings: 30 µM
# T1 sequence (whole entry): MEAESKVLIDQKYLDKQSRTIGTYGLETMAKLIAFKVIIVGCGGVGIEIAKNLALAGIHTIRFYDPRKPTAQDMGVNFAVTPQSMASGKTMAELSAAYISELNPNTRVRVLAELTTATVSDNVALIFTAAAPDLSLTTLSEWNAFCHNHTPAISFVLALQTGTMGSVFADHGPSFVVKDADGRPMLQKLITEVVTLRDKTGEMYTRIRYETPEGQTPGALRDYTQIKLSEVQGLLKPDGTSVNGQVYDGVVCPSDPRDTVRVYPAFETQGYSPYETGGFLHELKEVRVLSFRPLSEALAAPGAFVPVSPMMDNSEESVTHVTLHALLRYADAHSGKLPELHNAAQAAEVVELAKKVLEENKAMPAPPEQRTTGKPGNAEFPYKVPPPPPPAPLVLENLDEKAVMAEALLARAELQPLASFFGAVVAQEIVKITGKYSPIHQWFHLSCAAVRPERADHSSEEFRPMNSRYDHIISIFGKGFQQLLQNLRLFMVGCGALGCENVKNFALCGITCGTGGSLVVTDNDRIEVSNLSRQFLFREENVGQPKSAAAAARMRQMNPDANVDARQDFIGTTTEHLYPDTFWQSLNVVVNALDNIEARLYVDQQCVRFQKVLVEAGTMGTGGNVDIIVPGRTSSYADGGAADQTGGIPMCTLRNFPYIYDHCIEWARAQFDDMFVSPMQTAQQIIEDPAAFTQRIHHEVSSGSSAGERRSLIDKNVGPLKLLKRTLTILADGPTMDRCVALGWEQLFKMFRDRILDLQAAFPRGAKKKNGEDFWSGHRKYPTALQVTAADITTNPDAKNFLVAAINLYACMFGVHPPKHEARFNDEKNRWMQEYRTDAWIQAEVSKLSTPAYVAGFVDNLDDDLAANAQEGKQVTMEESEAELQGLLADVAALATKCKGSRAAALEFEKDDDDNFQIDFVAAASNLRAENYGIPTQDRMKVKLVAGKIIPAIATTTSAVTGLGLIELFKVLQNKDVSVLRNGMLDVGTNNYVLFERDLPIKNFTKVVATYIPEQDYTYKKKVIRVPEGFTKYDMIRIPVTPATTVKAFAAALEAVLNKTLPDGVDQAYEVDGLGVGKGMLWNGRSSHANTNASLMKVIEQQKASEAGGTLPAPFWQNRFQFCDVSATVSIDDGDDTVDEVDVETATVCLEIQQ
# [3] = target: Sialic acid-binding Ig-like lectin 9 (Homo sapiens) (UniProt Q9Y336); assay: Hs-Siglec9 ALPHAscreen SOP 20170721; settings: 10 µM
# Sialic acid-binding Ig-like lectin 9 (Homo sapiens), sequence (Q9Y336 whole entry): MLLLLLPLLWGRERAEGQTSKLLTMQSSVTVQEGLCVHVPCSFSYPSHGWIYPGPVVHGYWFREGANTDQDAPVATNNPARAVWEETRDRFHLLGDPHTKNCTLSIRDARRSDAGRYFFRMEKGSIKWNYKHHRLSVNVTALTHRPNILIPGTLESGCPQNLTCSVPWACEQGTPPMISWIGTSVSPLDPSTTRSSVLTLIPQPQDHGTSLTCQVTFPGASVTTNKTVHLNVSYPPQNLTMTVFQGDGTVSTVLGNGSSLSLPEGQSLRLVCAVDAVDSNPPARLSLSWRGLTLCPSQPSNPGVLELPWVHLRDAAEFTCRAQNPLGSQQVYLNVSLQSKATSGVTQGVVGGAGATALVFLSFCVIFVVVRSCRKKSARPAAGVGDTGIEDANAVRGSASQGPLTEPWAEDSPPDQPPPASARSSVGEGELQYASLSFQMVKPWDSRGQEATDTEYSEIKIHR
# [4] = test system: Trypanosoma cruzi; assay: Trypanosoma cruzi phosphomannomutase and mannose-1-phosphate guanylyltransferase assay; type: functional; settings: 10 µM
# [5] = target: T2, Arginase-2, mitochondrial (Homo sapiens) (UniProt P78540); assay: in vitro enzyme assay to detect the production of urea directly proportional to the activity of Arginase II; type: functional; settings: 33.3 µM; also: in the data most compounds retested in dose-response had high values
# T2 sequence (whole entry): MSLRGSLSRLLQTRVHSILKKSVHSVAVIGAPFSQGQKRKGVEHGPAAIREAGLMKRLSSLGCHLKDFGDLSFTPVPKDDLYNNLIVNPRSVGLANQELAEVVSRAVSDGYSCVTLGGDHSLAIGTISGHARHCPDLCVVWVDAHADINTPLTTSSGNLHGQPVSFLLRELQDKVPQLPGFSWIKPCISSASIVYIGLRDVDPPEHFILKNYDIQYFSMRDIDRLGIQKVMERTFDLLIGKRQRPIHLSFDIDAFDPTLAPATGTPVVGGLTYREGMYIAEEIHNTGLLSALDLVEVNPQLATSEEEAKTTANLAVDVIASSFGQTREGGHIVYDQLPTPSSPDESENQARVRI
# [6] = target: T3, Proteasome subunit beta (Trypanosoma cruzi) (UniProt O96673); assay: Trypanosoma cruzi proteasome chymotrypsin-like activity (TcProtChymo) assay.; also: in the data most compounds retested in dose-response had high values; type: functional; settings: 9.37 µM
# T3 sequence (whole entry): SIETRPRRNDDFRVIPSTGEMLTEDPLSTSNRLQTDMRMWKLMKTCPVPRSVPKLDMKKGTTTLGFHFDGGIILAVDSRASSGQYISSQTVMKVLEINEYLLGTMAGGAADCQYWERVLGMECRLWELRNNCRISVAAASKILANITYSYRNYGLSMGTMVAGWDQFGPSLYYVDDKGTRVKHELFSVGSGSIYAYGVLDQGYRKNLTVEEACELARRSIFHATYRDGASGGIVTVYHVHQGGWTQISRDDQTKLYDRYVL
# [7] = organism: Homo sapiens; assay: To identify inhibition of the IFN signalling (Jak-Stat) pathway via expression of an eGFP reporter gene under the control of an IFN-stimulated response element (ISRE) containing MxA promoter.; type: functional; settings: 30 µM
# [8] = target: T4, Tyrosyl-tRNA synthetase, putative (Trypanosoma cruzi (strain CL Brener)) (UniProt Q4DSP6); assay: Trypanosoma cruzi tyrosyl tRNA synthetase (TcYRS) _High Tyrosine SOP; type: functional; settings: 30 µM; also: in the data most compounds retested in dose-response had high values
# T4 sequence (whole entry): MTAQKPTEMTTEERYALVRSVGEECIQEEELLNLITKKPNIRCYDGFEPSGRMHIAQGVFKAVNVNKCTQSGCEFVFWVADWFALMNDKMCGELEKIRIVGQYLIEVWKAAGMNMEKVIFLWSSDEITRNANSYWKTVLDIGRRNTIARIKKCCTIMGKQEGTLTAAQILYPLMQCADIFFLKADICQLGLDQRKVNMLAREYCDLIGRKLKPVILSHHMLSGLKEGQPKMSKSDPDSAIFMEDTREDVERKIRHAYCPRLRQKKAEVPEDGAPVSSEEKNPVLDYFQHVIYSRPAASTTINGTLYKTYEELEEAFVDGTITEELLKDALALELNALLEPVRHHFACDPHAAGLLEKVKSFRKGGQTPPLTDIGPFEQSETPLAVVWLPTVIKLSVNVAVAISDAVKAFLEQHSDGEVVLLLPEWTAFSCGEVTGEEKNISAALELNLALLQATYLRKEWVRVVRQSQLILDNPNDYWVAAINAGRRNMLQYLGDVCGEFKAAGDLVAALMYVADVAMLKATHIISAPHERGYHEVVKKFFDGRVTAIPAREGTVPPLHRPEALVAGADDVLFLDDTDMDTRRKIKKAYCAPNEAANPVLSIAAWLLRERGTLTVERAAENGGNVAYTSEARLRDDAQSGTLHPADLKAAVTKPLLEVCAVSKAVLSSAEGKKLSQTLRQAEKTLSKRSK
# [9] = target: T4, Tyrosyl-tRNA synthetase, putative (Trypanosoma cruzi (strain CL Brener)); assay: Trypanosoma cruzi tyrosyl tRNA synthetase (TcYRS) SOP; type: functional; settings: 30 µM
# [10] = target: Chromo domain-containing protein 1 (Saccharomyces cerevisiae (strain ATCC 204508 / S288c) (Baker's yeast)) (UniProt P32657); assay: ScCHD-1 Enzyme Inhibition Assay; type: functional; settings: 30 µM; also: in the data most compounds retested in dose-response had high values
# Chromo domain-containing protein 1 (Saccharomyces cerevisiae (strain ATCC 204508 / S288c) (Baker's yeast)), sequence (P32657 whole entry, the tested form may be a part): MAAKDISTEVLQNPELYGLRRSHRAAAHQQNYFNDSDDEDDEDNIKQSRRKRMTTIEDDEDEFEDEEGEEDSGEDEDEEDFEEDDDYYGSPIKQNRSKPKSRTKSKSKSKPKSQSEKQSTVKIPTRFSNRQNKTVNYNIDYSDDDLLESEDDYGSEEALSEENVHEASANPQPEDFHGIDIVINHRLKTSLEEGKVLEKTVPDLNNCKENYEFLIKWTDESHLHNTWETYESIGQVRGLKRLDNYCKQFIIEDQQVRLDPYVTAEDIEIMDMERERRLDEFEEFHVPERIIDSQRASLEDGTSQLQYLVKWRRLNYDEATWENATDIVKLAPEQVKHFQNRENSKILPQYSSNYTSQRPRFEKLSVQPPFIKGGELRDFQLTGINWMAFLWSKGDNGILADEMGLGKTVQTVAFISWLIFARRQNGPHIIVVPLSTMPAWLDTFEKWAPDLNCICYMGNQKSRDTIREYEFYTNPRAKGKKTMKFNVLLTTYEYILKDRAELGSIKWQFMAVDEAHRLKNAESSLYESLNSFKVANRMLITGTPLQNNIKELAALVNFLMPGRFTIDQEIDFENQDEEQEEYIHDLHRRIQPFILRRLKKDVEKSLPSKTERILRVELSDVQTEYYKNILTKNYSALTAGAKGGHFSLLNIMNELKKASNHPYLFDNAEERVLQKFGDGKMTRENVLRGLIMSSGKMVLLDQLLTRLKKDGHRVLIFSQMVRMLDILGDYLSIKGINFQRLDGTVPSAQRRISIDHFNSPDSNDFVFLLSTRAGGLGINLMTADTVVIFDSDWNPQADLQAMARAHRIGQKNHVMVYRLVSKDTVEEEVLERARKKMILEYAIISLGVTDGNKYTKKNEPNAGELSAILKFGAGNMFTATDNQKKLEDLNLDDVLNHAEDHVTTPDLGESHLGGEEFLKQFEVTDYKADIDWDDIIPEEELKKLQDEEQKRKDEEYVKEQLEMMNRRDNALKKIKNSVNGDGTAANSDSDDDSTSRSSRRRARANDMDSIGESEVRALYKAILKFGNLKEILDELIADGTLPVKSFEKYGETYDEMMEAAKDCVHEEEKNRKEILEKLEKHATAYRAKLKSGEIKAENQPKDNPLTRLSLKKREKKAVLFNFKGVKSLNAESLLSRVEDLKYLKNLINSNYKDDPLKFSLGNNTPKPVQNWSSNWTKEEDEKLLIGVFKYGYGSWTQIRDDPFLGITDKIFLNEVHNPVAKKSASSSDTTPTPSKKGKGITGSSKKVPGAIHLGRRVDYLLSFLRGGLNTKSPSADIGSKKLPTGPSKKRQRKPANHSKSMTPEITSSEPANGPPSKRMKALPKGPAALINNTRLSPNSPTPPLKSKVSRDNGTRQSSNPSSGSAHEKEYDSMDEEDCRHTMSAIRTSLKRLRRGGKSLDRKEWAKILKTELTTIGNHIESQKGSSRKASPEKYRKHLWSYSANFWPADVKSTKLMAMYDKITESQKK
# Protein translocase subunit SecA (Escherichia coli (strain K12)), sequence (P10408 whole entry): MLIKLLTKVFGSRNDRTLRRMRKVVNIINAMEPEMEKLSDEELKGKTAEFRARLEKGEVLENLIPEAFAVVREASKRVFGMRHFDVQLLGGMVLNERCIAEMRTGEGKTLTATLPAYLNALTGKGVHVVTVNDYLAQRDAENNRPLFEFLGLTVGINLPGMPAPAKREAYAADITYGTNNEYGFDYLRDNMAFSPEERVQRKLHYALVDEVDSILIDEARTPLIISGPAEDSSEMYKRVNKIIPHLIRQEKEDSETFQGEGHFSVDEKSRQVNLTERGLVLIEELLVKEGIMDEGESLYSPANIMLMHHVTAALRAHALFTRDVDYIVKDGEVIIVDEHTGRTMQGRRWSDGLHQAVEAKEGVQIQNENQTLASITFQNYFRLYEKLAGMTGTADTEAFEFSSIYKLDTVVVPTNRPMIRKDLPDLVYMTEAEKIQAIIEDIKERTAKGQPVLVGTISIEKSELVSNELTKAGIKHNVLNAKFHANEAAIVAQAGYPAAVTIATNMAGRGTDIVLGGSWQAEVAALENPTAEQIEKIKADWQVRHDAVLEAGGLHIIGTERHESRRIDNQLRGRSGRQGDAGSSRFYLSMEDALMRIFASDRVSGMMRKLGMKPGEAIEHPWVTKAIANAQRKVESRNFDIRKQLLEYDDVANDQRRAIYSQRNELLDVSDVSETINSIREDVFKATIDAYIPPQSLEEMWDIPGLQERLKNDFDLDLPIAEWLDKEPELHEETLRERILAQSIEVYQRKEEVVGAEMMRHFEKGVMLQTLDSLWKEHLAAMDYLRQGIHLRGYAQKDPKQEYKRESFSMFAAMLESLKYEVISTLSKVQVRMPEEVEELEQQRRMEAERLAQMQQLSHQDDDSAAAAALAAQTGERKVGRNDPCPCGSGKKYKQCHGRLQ
Compound,Percent Effect [1],Percent Effect [2],Percent Effect [3],Percent Effect [4],Percent Effect [5],Percent Effect [6],Percent Effect [7],Percent Effect [8],Percent Effect [9],Percent Effect [10]
COc1cccc(OC)c1C(=O)N1CCN(c2ccccc2F)CC1,0.59%,12%,0.141%,-4.34%,-6.2%,12.2%,46.4%,0%,-5%,-24.9%
Cc1nc(CN2CCO[C@@H]3CN(C(=O)NC(C)C)CC[C@@H]3C2)cs1,-3.94%,1.3%,0.95%,-3.8%,-0.405%,1.85%,-21.3%,3.68%,7.69%,-1.55%
Clc1ccccc1-c1nc(CNC2CCc3ncnn3C2)cs1 (stereo not given),-0.994%,-12.8%,-3.7%,4.6%,0.41%,-0.427%,-12%,2.39%,1.21%,6.45%
CCCn1ncc2c(C(=O)Nc3cnn(CC)c3C)cc(C3CC3)nc21,1.41%,12%,-1.57%,2.76%,3.98%,17.4%,2.46%,2.12%,12.5%,-24.6%
CCc1sc(-c2nnc(CNCCn3cc(C)cn3)o2)cc1C,-2.72%,5.2%,8.91%,-6.34%,4.71%,1.93%,10.2%,4.9%,7.06%,-8.57%
CNc1nc(C2CCCN2C(C)=O)nc2c1CCN(CC1CC1)C2 (stereo not given),-3.68%,9.33%,5.24%,-0.197%,0.885%,12.2%,6.58%,3.17%,10%,-22.7%
CCCn1ncc2c(C(=O)Nc3n[nH]c(SC)n3)cc(C3CC3)nc21,-0.744%,14.7%,-0.527%,-0.395%,-13.7%,11.8%,13.4%,-10.6%,17.5%,-26.6%
CC(C)NC(=O)CC1COC2(CCN(Cc3cccs3)CC2)C1 (stereo not given),-3.1%,16.9%,-2.18%,-3.19%,1.37%,4.89%,-2.98%,4.83%,7.5%,-13.3%
Cc1[nH]nc(CCC(=O)N2CCCC(OCc3cccnc3)C2)c1C (stereo not given),-5.06%,10.8%,4.22%,0.679%,-0.35%,2.91%,27.8%,6.92%,17.1%,-1.03%
CCc1ncnc2c1CCN(Cc1ccc(OC)cc1)CC2,-4.58%,-6.49%,-0.0854%,2.82%,-2.02%,-3.79%,-6.35%,1.58%,-12.8%,0.0386%
Cc1ccc(OCC(O)CN2CCC(Cn3cccn3)CC2)cc1 (stereo not given),-0.525%,7.79%,7.42%,0.373%,4.3%,7.89%,-3.3%,10.8%,23.5%,-5.78%
O=C(CC1CC1)N1C[C@@H]2CCN(c3cnccn3)C[C@@H]2C1,-1.69%,14.3%,4.05%,1.69%,0.913%,5.06%,16.8%,5.8%,15%,-3.72%
CN(Cc1nnc(C2CC2)o1)C1CCN(CCCc2cnn(C)c2)C1 (stereo not given),-0.864%,10.7%,-3.87%,-2.61%,-2.22%,22.1%,18.5%,11.1%,15.4%,-5.79%
Fc1cccc(-c2nc(CN3CCn4c(nnc4C4CC4)C3)co2)c1,2.37%,0%,-4.75%,-5.42%,1.33%,8.4%,19%,0.526%,7.69%,-19%
Cn1cc(-c2nc(CNCCn3cccn3)cs2)cn1,3.44%,10.3%,-15.7%,-6.67%,-0.41%,16%,32.9%,8.13%,13.2%,27.9%
O=C(Nc1cccc2c1CCCC2)C1CCCN1c1nccs1 (stereo not given),-1.27%,5.13%,1.32%,-0.845%,4.51%,5.55%,-6.07%,8.13%,20.5%,13.6%
O=C(c1ncccn1)N1C[C@H]2CCC[C@@]2(COCc2cccnc2)C1,-6.88%,3.9%,-0.0107%,-1.46%,-4.45%,10.3%,89.1%,-2.63%,-7.69%,-1.21%
CC(C)NC(=O)N1CCC2(CC(=O)N(c3cccc(C#N)c3)C2)C1 (stereo not given),-4.66%,-16.9%,0.438%,-3.6%,-3.64%,9.8%,-4.77%,-0.526%,-35.9%,-0.524%
CCN1CCC2(C=C(C(=O)NC3CC3)c3ccccc32)CC1,2.3%,6.49%,-1%,1.13%,0%,-2.49%,-10.8%,-0.966%,2.5%,-3.59%
CS(=O)(=O)N1CCC(c2nnc3ccc(C(=O)N4CCCC4)cn23)C1 (stereo not given),-4.16%,-42.9%,-5.27%,-3.8%,-2.02%,16.9%,6.07%,0.526%,5.13%,-3.44%
Cc1cccc(CN2C(=O)CCC23CCN(Cc2cccn2C)CC3)n1,-2.82%,27.3%,-0.409%,-0.75%,0.457%,16.9%,23.5%,9.66%,22.5%,-11.1%
CCn1ccnc1CN1CCN(CC(O)c2ccccc2)CC1 (stereo not given),-1.54%,2.56%,2.88%,-4.79%,4.51%,6.91%,10.2%,1.44%,6.02%,-0.452%
COc1ccc(CN2CCC3(CC2)CCN(CC(C)C)C3=O)cc1,-1.79%,-1.3%,-0.794%,-0.75%,-3.2%,-0.601%,6.85%,0.966%,0%,-5.19%
CCNC(=O)[C@@H]1C[C@H](NC(=O)Cc2ccsc2)CN1Cc1ccc(C)o1,-3.95%,13.5%,10.2%,9.02%,14.3%,20.9%,20.3%,7.98%,21.9%,80.5%
